Laboratory results taken from ChEMBL document CHEMBL3988442, “University of Dundee, Small-Polar-MMV Screening Library” (2021).
In all, about 48,000 compounds went through this assay and about 13,000 (27%) showed an effect of 50% or more. The list shows a part of the results.

Tested on: Wolbachia pipientis
Assay: Anti-Wolbachia Cell-Based Screen
Format: functional
Set-up: scale not given: in the data most compounds retested in dose-response had high values
Details: 5 µM

Row | Structure (SMILES) | Percent Effect [%]
1 | O=C(O)C(F)(F)F.O=C(O)C(F)(F)F.O=C(O)C(F)(F)F.c1coc(CN2CCOC3(COCCN(Cc4ccncc4)C3)C2)c1 (configuration not stated) | -11.91
2 | CN(Cc1ccccc1)C(=O)[C@@H]1Cc2[nH]cnc2CN1C | 13.33
3 | CNC(=O)CCc1cc(C)nc(C2CCCCN2)n1 (configuration not stated) | 122.2
4 | COCCN1C(=O)[C@H]2CC[C@@H]1CN(C(=O)COc1ccc(F)c(Cl)c1)C2 | 1.148
5 | COc1ccc(-n2nc(C)c(C(C)=O)c2C)cc1C(N)=O | 0.6017
6 | c1nc2c(c(N3CCCC(Cn4cncn4)C3)n1)CCC2 (configuration not stated) | -15.31
7 | Cc1noc(C)c1CN(C)Cc1csc(-c2ccc(C(C)C)cc2)n1 | -1.572
8 | c1cc(CCNc2ncc(-c3cnccn3)c(C3CC3)n2)ccn1 | 137.3
9 | Cn1cnc2c1C(COCC1CC1)CN(Cc1ccc3c(c1)OCO3)C2.O=C(O)C(F)(F)F.O=C(O)C(F)(F)F (configuration not stated) | 34.98
10 | Cc1cnc(CNC2CCc3nc(C(C)C)nn3C2)cn1 (configuration not stated) | 130.4
11 | Cc1cc(C)n(C2CCCN(C(=O)c3ccc(N(C)C)nc3)C2)n1 (configuration not stated) | 99.92
12 | Cc1nc(CN2CCOC(CNc3cccnn3)C2)cs1 (configuration not stated) | -1.722
13 | NC(=O)N1CCCC(C(=O)N2CCN(c3nsc4ccccc34)CC2)C1 (configuration not stated) | 111.8
14 | Cc1ccc(S(=O)(=O)Cc2noc([C@@H]3C[C@@H](O)CN3C)n2)cc1 | -3.09
15 | Nc1ncc(C(=O)N2CCCC(N)CC2)c(-c2ccccc2)n1 (configuration not stated) | -5.532
16 | Cn1ccnc1C1CCN(CCC2CCOC2)CC1 (configuration not stated) | -2.458
17 | Cc1cc(CN(C)CCC(O)c2ccccc2)nn1C (configuration not stated) | -3.114
18 | CCOc1nc2cnccc2n(CC(=O)NCc2ccco2)c1=O | 96.93
19 | O=C(c1cscn1)N(CCCO)S(=O)(=O)c1cccs1 | 7.908
20 | COc1c(CNCCC(=O)Nc2cccc(C)n2)c(C)nn1C | 6.6
21 | O=C1CCC(C(=O)N2CCOC(Cc3ccc(F)cc3)C2)=NN1 (configuration not stated) | -6.141
22 | O=C(c1ccco1)N1CCOCC2(C1)CN(c1ccccn1)C(=O)CO2 (configuration not stated) | 92.62
23 | CN(C)C[C@@H]1[C@H]2CN(C(=O)c3cc(=O)[nH]c4ccc(F)cc34)C[C@@H]12 | -6.499
24 | CN(C)CC(=O)N1CCC2(CC1)COCCN(Cc1ccncc1)C2 | -9.31
25 | CCOCCCNC(=O)CCSCc1csc(C)n1 | 4.852

Row | Structure (SMILES) | Percent Effect [%]
26 | O=C(NCC1CCOC1)N1CCN(c2ncccn2)CC1 (configuration not stated) | 14.21
27 | CCOC(=O)NCCC(=O)NCc1ccnc(Oc2ccc(F)cc2)c1 | 11.47
28 | CCOc1c(Br)cc(C2C3=C(COC3=O)Nc3[nH]nc(C)c32)cc1OC (configuration not stated) | -13.27
29 | CC(=O)N1CCCC1c1nc(N(C)C)ncc1-c1ccccc1 (configuration not stated) | 120.4
30 | O=C(C1CCCO1)N1CC[C@@H]2CN(Cc3ccccc3)S(=O)(=O)[C@@H]2CC1 (some centres not stated) | -10.05
31 | CC(C(=O)Nc1ccc(N2CCCC2)nc1)n1ccnc1 (configuration not stated) | -0.9927
32 | CC(=O)N1CCC(CCNC(C)c2cc(F)cc(F)c2)CC1 (configuration not stated) | -11.21
33 | COc1cc(C(=O)Nc2c(C)noc2C)ccc1C | 5.924
34 | O=C(c1ccccn1)N1C[C@@H]2CC[C@H](C1)N(C(=O)c1ccsc1)C2 | -66.93
35 | COc1ccc(CNC2CCCN(Cc3noc(C)n3)C2)cc1F (configuration not stated) | -5.655
36 | COCCn1c2c(ccc1=O)CCN(C(=O)Cc1cccs1)CC2 | 99.02
37 | O=C(COCc1ccccc1Cl)N1CCCC(n2cccn2)C1 (configuration not stated) | 1.04
38 | Cc1ccc(Oc2ncccc2CNC2Cc3ccccc3C2)cn1 | 12.49
39 | COc1ccc(C(CNC(=O)c2cnc(C)cn2)N2CCOCC2)cc1 (configuration not stated) | 15.25
40 | CCc1cn[nH]c1C1CCCN(C(=O)c2noc(C)c2COC)C1 (configuration not stated) | -6.588
41 | COC(=O)C(C)Sc1nnnn1C1CCOCC1 (configuration not stated) | -41.77
42 | COc1cc(CNC(=O)CNc2cc(Cl)ccc2OC)ccn1 | -1.117
43 | O=C(c1ccc(Cl)cc1)N1CCc2nc(C(=O)N3CCCC3)sc2CC1 | 0.273
44 | COCCN1CCCC2(CCN(c3nc(C)nc4c3CCC4)C2)C1=O (configuration not stated) | -6.714
45 | O=C(NCCN1CCCCCC1=O)c1n[nH]c(=O)c2ccccc12 | -2.472
46 | CCn1ccnc1SCCn1cnc2ccsc2c1=O | -20.68
47 | Cc1nccc(NCc2cncc3c2CCN(CC2CCOC2)C3)n1.Cl.Cl (configuration not stated) | 113.7
48 | O=C(c1ccc(C2CCCO2)s1)N1CCOCC1 (configuration not stated) | 12.38
49 | COC(=O)C1C=CCN1C(=O)c1cc(COc2ccccc2)[nH]n1 (configuration not stated) | 114.9
50 | Cc1cccc2c1nc(CCO)n2-c1ccc(C(=O)N2CCCC2)o1 | 4.629

Row | Structure (SMILES) | Percent Effect [%]
51 | COCC1Cn2nnc(-c3cnn(C)c3)c2CN1Cc1ccsc1.O=C(O)C(F)(F)F (configuration not stated) | 97.96
52 | CN(C)S(=O)(=O)NCc1nn(CCN2CCCC2)c(=O)c2ccccc12 | 91.81
53 | Cc1nnc(CN2CCCC2c2cccc(Br)c2)o1 (configuration not stated) | 20.93
54 | F[C@@H]1CN(C2CCC2)C[C@@H]1OCc1nc2ncccc2[nH]1 | 0.839
55 | CN(C)CCOCC1CN(C(=O)c2ccsc2)Cc2ccnn2C1.O=C(O)C(F)(F)F.O=C(O)C(F)(F)F (configuration not stated) | -7.951
56 | Cc1[nH]c2ccccc2c1-c1ccnc(NC[C@H](O)CO)n1 | 2.314
57 | O=C(O)C(F)(F)F.O=C(c1ccno1)N1CCc2ncnc(-c3ccncc3)c2CC1 | 111.4
58 | c1cnc(N2CCC(c3n[nH]c4ncccc34)C2)nc1 (configuration not stated) | 117.8
59 | COc1ccc(CNCC2CCN(CC(C)O)CC2)c2ccccc12 (configuration not stated) | -9.036
60 | COCCCN1CC2(CCCCN2C(=O)COC)CC1=O (configuration not stated) | -19.41
61 | O=C(NCCCOCC1CC1)Nc1cccnc1N1CCOCC1 | -4.484
62 | Cc1cc(F)ccc1OC1(C(=O)O)CCN(Cc2c[nH]cn2)CC1 | -1.435
63 | O=C(Cc1ccc2c(c1)CCC2)NC1CCN(Cc2ccccc2)CC1 | 7.244
64 | COC(=O)N1CCC2(CC1)N=C(CCC(C)C)NC2=O | -0.8032
65 | COCc1nnc2n1CCN(Cc1ccoc1)C2.O=C(O)C(F)(F)F | -3.646
66 | c1coc(-c2nc(CNC3CCCNC3)no2)c1 (configuration not stated) | 116.1
67 | Cc1nnc(CN2CCCC2c2ccc(Cl)c(Cl)c2)o1 (configuration not stated) | -0.8555
68 | N#Cc1cc(NC(=O)c2ccccn2)ccc1N1CCC(O)CC1 | -12.43
69 | CCc1noc(-c2ccc(SCC(=O)O)nc2)n1 | 5.745
70 | COc1cccc(CN2CCCC(Cn3nc(C)nc3C)C2)c1 (configuration not stated) | 103.7
71 | Cc1ccc(CN2CCCC3(CCCC(=O)N3C)C2)s1.O=C(O)C(F)(F)F (configuration not stated) | 5.855
72 | CCc1cc(CNC(=O)Nc2cc(F)cc(N3CCCC3)c2)on1 | -27.71
73 | CC(=O)N(C)C(c1cccc(F)c1)c1ccccn1 (configuration not stated) | 87.32
74 | CNC(=O)Cc1ccc(-n2ccnc2-c2ccc(C(=O)O)s2)cc1 | -11.42
75 | CC(CNC(=O)c1c[nH]nn1)Oc1ccccc1Br (configuration not stated) | -9.853

Row | Structure (SMILES) | Percent Effect [%]
76 | CCC[C@@H](NC(N)=O)C(=O)N1Cc2ccccc2-c2ccccc2C1 | -11.77
77 | Cc1ccc2c(c1)CN(CC(=O)NCCc1ccc(F)cc1)CC(C)O2 (configuration not stated) | 6.694
78 | CN1CCN(c2cnn(CCn3cccn3)c(=O)c2)CC1 | 1.729
79 | CO[C@@H]1CC[C@H]2[C@H]1OCCN2C(=O)COc1ccc(C)cc1 | 102.2
80 | Cl.c1ccc(-c2ccc(C3CNCCO3)nc2)cc1 (configuration not stated) | -0.3347
81 | Cc1nc(-c2ccccc2)n(CC(=O)NC2CCCC2)n1 | 94.43
82 | Cc1ccoc1C(=O)N1C[C@@H](N2CCN(C)CC2)[C@H]2OCCC[C@H]21.O=C(O)C(F)(F)F.O=C(O)C(F)(F)F | -7.066
83 | CCCc1cc(CNC2CCN(c3cc(C)nc(N)n3)CC2)on1 | 82.71
84 | COc1cc(N2CCC3(CC(=O)N(Cc4csc(C)n4)C3)C2)ncn1 (configuration not stated) | 116.5
85 | CCO[C@@H]1CCN(C(=O)c2cnc(C)cn2)[C@@H]1Cc1cnn(C)c1 | -1.532
86 | Cc1nccn1-c1cc(CNC(=O)COCC2CC2)ccn1 | -10.58
87 | CC(C)c1noc(-c2ccc(NCc3noc(C(C)C)n3)nc2)n1 | -9.684
88 | CCc1ncc2c(n1)CN(Cc1cn3ccsc3n1)CC2 | 20.43
89 | Cc1ccc(-c2nc(CN(Cc3cccs3)C3CCS(=O)(=O)C3)cs2)o1 (configuration not stated) | 4.898
90 | O=C1CCC2(CCCN(c3ncc(Cl)cc3F)C2)CN1CC1CC1 (configuration not stated) | -9.557
91 | Cc1cc(C)n(CNc2nonc2C(N)=O)n1 | 109.2
92 | CCOCc1cnc2n1CCN(C(=O)c1cn(C)c3ccccc13)C2C (configuration not stated) | 101.9
93 | COc1ccc(CCC2CCCN(C(=O)c3cnc(N)nc3C)C2)cc1 (configuration not stated) | 107.8
94 | O=C(c1ncccc1O)N1CCc2c(ncnc2N2CCOCC2)C1 | -10.43
95 | CCCc1nnc2sc(-c3cc(C(C)C)n[nH]3)nn12 | 120.9
96 | COc1cccc(CN2CCCCCC2c2cccc(C)c2)c1O (configuration not stated) | -3.31
97 | O=C(O)C(F)(F)F.O=C(O)[C@]12CCCN(Cc3ccoc3)C[C@H]1CN(c1ncccn1)C2 | 0.4182
